Shiga toxin inh: A qHTS for Small Molecule Inhibitors of Shiga Toxin; Vero cells, Shiga toxin protein synthesis inhibition reporter; inhibition, % at 38.7 µM; 290,000 compounds, 9.2% hits; in the data active = inhibition mostly above about 28%, no sharp cut-off; inactive = mostly below about 43%
Marburg entry inh: qHTS for inhibitors of binding or entry into cells for Marburg Virus. AID 540276, 2011. Marburg virus pseudotyped entry inhibition, cell reporter. Potency, µM (titrated, usually from 37.8 µM), actives largely listed as inhibitors. 300,000 compounds, 1.8% hits; calls by dose curve; tested in HEK293 cells
FMDV antiviral: High Throughput Screening for Foot and Mouth Disease Virus Antivirals. FMDV antiviral cell-based qHTS. Potency, µM (titrated, usually from 57.9 µM), hits mostly inhibitors. 410,000 compounds, 1.2% hits; calls by dose curve; tested in HEK293T cells; note: read-out not given here; nearly all actives have a fitted effect of over 45% in size
Lassa entry inh: qHTS for Inhibitors of binding or entry into cells for Lassa Virus. Lassa virus pseudotype entry inhibition, cell reporter. 300,000 compounds, 1.2% hits. AID 540256, 2011. Potency, µM (titrated, usually from 37.9 µM), actives largely listed as inhibitors; calls by dose curve; tested in HEK293 cells; note: nearly all actives have a fitted effect of over 50% in size
HCV inhibitor: qHTS Assay for Inhibitors of Hepatitis C Virus (HCV). Huh7.5.1 HCVcc-Cre infection, luciferase reporter, 44 h. Potency, µM (doses to about 41.8 µM), usual class: inhibitors. 340,000 compounds, 3.4% hits. AID 651820, 2012; active = well fitted inhibition curve with a large enough effect; inconclusive = small, poorly fitted or top-dose-only effect, or another doubt; inactive = no such curve, though single readings can be large or run the other way
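A cell-based infection assay in which seeded cells (1,000 per well) receive test compound after 4 h, are inoculated with HCVcc-Cre at approximately 0.5 moi, and are incubated 44 h before luminescence detection.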
Cycloheximide cs: Cycloheximide Counterscreen for Small Molecule Inhibitors of Shiga Toxin | 300,000 compounds, 12% hits | AID 2314, 2010 | max response, % | cell reporter, cycloheximide protein synthesis inhibition counterscreen; in the data active = max response mostly above about 13%, no sharp cut-off; inactive = mostly below about 14%; note: read at 38.3 µM for the half of the compounds with a filed dose
Each line names hits and unclear results; the compound was inactive in the other large screens. Hits are enriched below; roughly 13% of the tested compounds scored in any of these assays.

Cc1cc2nc(C3CCCN(C(=S)Nc4ccccc4)C3)[nH]c2cc1C (centres undefined)	Lassa entry inh inconclusive, HCV inhibitor inconclusive, Cycloheximide cs 35 (no result: FMDV antiviral)
CCOc1ccc(Oc2cc(N)cc([N+](=O)[O-])c2)cc1	Shiga toxin inh 53
O=C(CCN1C(=O)C2C3C=CC(C3)C2C1=O)NC1CCCCC1 (centres undefined)	none (no result: Marburg entry inh, Lassa entry inh)
O=C(NC(=S)NC1CCS(=O)(=O)C1)c1ccccc1 (centres undefined)	none (no result: Marburg entry inh, Lassa entry inh)
CC(=O)c1ccc(Nc2ccc(-c3ccccc3C)nn2)cc1	Shiga toxin inh 107, Cycloheximide cs 55
O=C(Nc1ccc(Nc2ccccc2)cc1)c1ccc(Br)o1	Shiga toxin inh 61, Marburg entry inh inconclusive, HCV inhibitor inconclusive, Cycloheximide cs 27
COc1ccc(CN(C(=O)c2nsc(Cl)c2Cl)C(C(=O)NC2CCCC2)c2ccc(OC)cc2)cc1 (centres undefined)	Marburg entry inh inconclusive, Lassa entry inh 21µM
Cc1ccccc1NC(=S)N(Cc1ccco1)C(C)c1ccccn1 (centres undefined)	none
COC(=O)c1ccccc1C(=O)N1CC(O)CO1 (centres undefined)	none
CCC(C)NC(=O)Nc1ccc(F)c(Cl)c1 (centres undefined)	Cycloheximide cs 22.6
Nc1cc(-c2ccc(Br)cc2)nn1Cc1ccccc1	Shiga toxin inh 91, Lassa entry inh inconclusive, HCV inhibitor 1.3µM, Cycloheximide cs 54
CC1Cc2ccccc2C(=O)N1 (centres undefined)	none
CS(=O)(=O)Cc1ccc(C(=O)NCC2(N3CCCCC3)CCCCC2)cc1	none (no result: Lassa entry inh)
COc1ccc(NC(=O)NCCCN2CCC(Cc3ccccc3)CC2)cc1	HCV inhibitor inconclusive (no result: Marburg entry inh, Lassa entry inh)
c1ccc(-c2ncc(-c3ccn[nH]3)s2)cc1	Shiga toxin inh 93, Marburg entry inh inconclusive, Lassa entry inh inconclusive, Cycloheximide cs 46
O=c1oc2ccccc2cc1-c1cn2cc(Cc3ccc(Cl)cc3)sc2n1	Lassa entry inh inconclusive (no result: Shiga toxin inh, HCV inhibitor, Cycloheximide cs)
COc1ccc(C)cc1NC(=O)c1ccc2c(c1)OCO2	Shiga toxin inh 97, HCV inhibitor inconclusive, Cycloheximide cs 48
COc1ccc(N2CCN(C(=O)CSc3nnc(-c4cc5ccccc5cc4O)n3C)CC2)cc1	FMDV antiviral 25.1µM, HCV inhibitor inconclusive
CCC1=C2CC[C@H]3C(=O)N(c4ccccc4)C(=O)[C@H]3[C@H]2[C@@]2(C)C(=NCC3CC3)OC(=O)N2C1=O	none (no result: Marburg entry inh, Lassa entry inh)
O=C(C1CCN(Cc2ccc(F)cc2)CC1)N1CCN(C/C=C/c2ccccc2)CC1	Marburg entry inh inconclusive, Lassa entry inh inconclusive, HCV inhibitor inconclusive
Nc1cc(=O)[nH]c(SCC(=O)Nc2ccccc2Sc2ccc(Cl)cc2)n1	FMDV antiviral inconclusive, Lassa entry inh inconclusive, HCV inhibitor inconclusive
Clc1ccc2nc(C3CCCCC3)c(Cc3ccsc3)n2c1	none (no result: Shiga toxin inh, Marburg entry inh, Lassa entry inh, HCV inhibitor, Cycloheximide cs)
Brc1ccccc1OCCCCn1cnc2ccccc21	Shiga toxin inh 42, Marburg entry inh inconclusive, Lassa entry inh inconclusive, HCV inhibitor 10µM, Cycloheximide cs 26
Cc1cnn(-c2nc(-c3ccccc3)cc(-c3ccccc3)n2)c1	Marburg entry inh inconclusive, HCV inhibitor 7.9µM
COCCNC(=O)/C(C#N)=C1\N=C(NC(=O)c2cccs2)c2ccccc21	none (no result: Marburg entry inh, Lassa entry inh)
Cc1cc2cc(CN(Cc3ccc4c(c3)OCO4)C(=O)c3cnccn3)c3nnnn3c2cc1C	HCV inhibitor inconclusive
Oc1ccc(-c2cccc(-c3ccc(O)cc3)n2)cc1	Shiga toxin inh 67.2, Cycloheximide cs 38.9
CC(=O)c1cccc(NC(=O)CN(c2cc(C)cc(C)c2)S(=O)(=O)c2c(C)noc2C)c1	none (no result: Shiga toxin inh, HCV inhibitor, Cycloheximide cs)
O=C(CSC1=NS(=O)(=O)c2cc(Cl)ccc2N1)NCCc1ccccc1	none (no result: Shiga toxin inh, Cycloheximide cs)
CCc1ccc(C2=NNC(=Nc3cccc(S(=O)(=O)N(C)C)c3)SC2)cc1	Marburg entry inh inconclusive, Lassa entry inh inconclusive, HCV inhibitor 4.47µM
Cc1ccc(NC(=O)Cn2cccc2C2=NC(c3ccccc3)CO2)cc1C (centres undefined)	Marburg entry inh inconclusive
C=CCc1ccc(OCC(O)CN2CCN(c3ccccc3OC)CC2)c(OC)c1 (centres undefined)	FMDV antiviral inconclusive, HCV inhibitor inconclusive (no result: Marburg entry inh, Lassa entry inh)
Cc1ccc(NC(=O)COc2ccc3oc4c(c3c2)CCCC4)cc1C	none (no result: Shiga toxin inh, HCV inhibitor, Cycloheximide cs)
Cc1cccc(CN(Nc2ccccc2)c2ccccc2)n1	none (no result: Shiga toxin inh, Marburg entry inh, Lassa entry inh, HCV inhibitor, Cycloheximide cs)
CCN(CC)c1ccc(C(=O)Nc2ccc3nc(N(CC)CC)cc(C)c3c2)cc1	Marburg entry inh 11µM, Lassa entry inh inconclusive (no result: Shiga toxin inh, HCV inhibitor, Cycloheximide cs)
COc1ccc(/C=C2\COc3ccccc3C2=O)c(OC)c1	Shiga toxin inh 71.1, Marburg entry inh inconclusive, HCV inhibitor inconclusive, Cycloheximide cs 43.3
CCc1cccc(NC(=O)C2CCN(S(=O)(=O)c3ccc4c(c3)CC(C)N4C(C)=O)CC2)c1 (centres undefined)	FMDV antiviral 14µM, HCV inhibitor inconclusive (no result: Marburg entry inh, Lassa entry inh)
COc1ccccc1N/N=C1\COC(C)(C)CC1=O	Shiga toxin inh 137.5, Cycloheximide cs 34.0
C/C(=C\C(=O)c1ccccc1)Nc1ccc2c(c1)OCO2	Shiga toxin inh 50, HCV inhibitor 3.2µM, Cycloheximide cs 37
CCN(CC)c1ccc(NC(=O)Nc2cccc3ccccc23)cc1	Marburg entry inh inconclusive, HCV inhibitor inconclusive, Cycloheximide cs 15
CCOC(=O)CSc1nnc(NC(=O)c2cc([N+](=O)[O-])cc([N+](=O)[O-])c2)s1	FMDV antiviral 35µM
NC(=O)CC(NC(=O)c1cccc(Br)c1)c1ccc(NC2CCCCCCC2)c([N+](=O)[O-])c1 (centres undefined)	none (no result: Marburg entry inh, Lassa entry inh)
Cc1cccc(N=C2NN=C(c3ccc4c(c3)OCCO4)CS2)c1	Shiga toxin inh 92.6, Marburg entry inh inconclusive, Lassa entry inh inconclusive, Cycloheximide cs 26.9
Cc1cc(C)n2ncc(C(=O)NCc3cccnc3)c2n1	none
O=C(Cc1ccccc1)N/N=C/c1ccc(OC(=O)/C=C\c2ccco2)cc1	Shiga toxin inh 49, Cycloheximide cs 29
COc1cc(C)ccc1OCc1cc(C(=O)N2CCCCCCC2)no1	Shiga toxin inh 92.4, Cycloheximide cs 51.2
COc1cc2ccc(C(C)=O)cc2cc1OC	none (no result: Shiga toxin inh, Marburg entry inh, Lassa entry inh, HCV inhibitor, Cycloheximide cs)
CCCOc1ccc(C(=O)c2ccccc2C(=O)OC2CCOC2=O)cc1OCCC (centres undefined)	HCV inhibitor inconclusive (no result: Shiga toxin inh, Cycloheximide cs)
CCOC(=O)c1c(C)n(CC(O)CN(CC)CC)c2cc(Br)c(OC)cc12 (centres undefined)	HCV inhibitor inconclusive
CCC1(c2ccc(F)cc2)NC(=O)N(CC(=O)NC2CCCCCC2)C1=O (centres undefined)	HCV inhibitor inconclusive (no result: Shiga toxin inh, Cycloheximide cs)
COc1cccc(NC(=O)CSc2nc3ccc(NC(=O)c4ccco4)cc3s2)c1	Marburg entry inh inconclusive, FMDV antiviral 40µM (no result: Shiga toxin inh, HCV inhibitor, Cycloheximide cs)

Screening data (PubChem BioAssay)
